Screening results as filed in PubChem.
BL2 CD40 inh: CD40 pathway inhibition in BL2 cells. BL2 NF-kB luciferase reporter, CD40L-induced, 4 h. inhibition, % at 10 µM. hit rate 0.94% among 83,000;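 active = mean inhibition of at least 50% with a set share of replicates also reaching that level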;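 note: 0% = neutral control wells and 100% = IKK inhibitor VII at 50 µM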
An asterisk follows results filed as active; [ ] = remark or other dose. Only a selection was taken, and hits are over-represented in it overall.

SMILES | BL2 CD40 inh
COc1ccc(-c2ccc3c(c2)[C@H]2[C@H](CCN2C(=O)C2CC2)[C@@H](CO)N3C)cc1 | 53.1*
O=C(Nc1ccc2c(c1)[C@@H]1C[C@H](CC(=O)N3CCc4ccccc4C3)O[C@@H](CO)[C@@H]1O2)C1CCOCC1 | -2.3[25 µM]
CN1C(=O)c2cc(NC(=O)C3CCOCC3)ccc2OC[C@@H]2O[C@H](CC(=O)NCC3CCCCC3)CC[C@@H]21 | 0.0[25 µM]
COc1ccc(S(=O)(=O)Nc2ccc3c(c2)C(=O)N([C@@H](C)CO)C[C@H](C)[C@@H](CN(C)C(=O)Nc2c(C)noc2C)OCCCC[C@H](C)O3)cc1 | -7.8[25 µM]
C[C@@H]1CN([C@H](C)CO)C(=O)CCCn2cc(nn2)CO[C@@H]1CN(C)C(=O)NC1CCCCC1 | -5.3[25 µM]
O=C(Nc1ccc(Cl)c(S(=O)(=O)N2CCOCC2)c1)c1cn2ccccc2n1 | 5.8
Cc1cc(C(=O)COC(=O)CNC(=O)c2ccccc2)c(C)n1CC1CCCO1 (centres undefined) | 57.9*
CCCCn1c(NC(=O)c2ccc(Br)o2)c(S(=O)(=O)c2ccccc2)c2nc3ccccc3nc21 | 65.6*
O=C(CCN1CCC(c2ccccc2)C1)c1ccccc1 (centres undefined) | 4.9
C[C@]12CC[C@H](O)CC1=CCC1C2CC[C@@]2(C)C1CC[C@@H]2NC(=O)[C@@H](N)Cc1ccccc1 (some centres undefined) | 10.2
O=C(CCCc1ccccc1)NCCC1=CCCCC1 | -59.7
CN(C)C(=O)[C@H]1[C@H](CO)[C@H]2Cn3c(ccc(/C=C/c4ccccc4)c3=O)[C@H]2N1C(=O)c1cccnc1 | -2.5[25 µM]
O=C(c1ccc(-c2ccc([N+](=O)[O-])cc2)o1)N1CCCCCCC1 | -3.4
Cc1ccc(-c2ccc(C3[C@@H]4CN(Cc5cccc(F)c5)C[C@H]3N4)cc2)cc1 (some centres undefined) | 61.9*
Cc1onc(-c2ccccc2)c1C(=O)Oc1ccccc1 | 12.5
C[C@H](CO)N1C[C@H](C)[C@H](CN(C)S(=O)(=O)c2ccc(Oc3ccccc3)cc2)OCc2cnnn2CCCC1=O | 15.8
N#C[C@@H]1[C@@H](c2ccc(C#Cc3ccccc3F)cc2)[C@H](CO)N1C(=O)c1cccnc1 | -23.9[25 µM]
C[C@H]1CN([C@@H](C)CO)C(=O)c2ccccc2-c2ccccc2CO[C@H]1CN(C)C(=O)Nc1ccccc1 | -5.9
OC(CCCN1CCC(O)(c2ccc(Cl)cc2)CC1)c1ccc(F)cc1 (centres undefined) | 17.8
CCOC(=O)C1CCN(C(=O)c2cccs2)CC1 | 8.6
COc1ccc(NC(=O)Nc2ccc3c(c2)C(=O)N([C@@H](C)CO)C[C@@H](C)[C@@H](CN(C)Cc2ccc(C(F)(F)F)cc2)OCCCC[C@@H](C)O3)cc1 | 1.0
CC(C)NC(=O)N(C)C[C@H]1OCc2ccccc2-c2c(n(C)c3ccccc23)C(=O)N([C@H](C)CO)C[C@H]1C | -3.3
Cc1ccc(NC(=O)CNC(=O)c2ccc(C)s2)nc1 | -14.9
COc1ccc(C(=O)N2C[C@H]3[C@@H](c4ccccc42)[C@@H](CO)N3C(=O)c2cccc(F)c2)cc1 | -3.8
N#C[C@H]1[C@@H](c2ccccc2-c2ccccc2)[C@H](CO)N1C(=O)Cc1cccnc1 | -15.0[25 µM]
SMILES | BL2 CD40 inh
Cc1cc(S(=O)(=O)c2ccc(Cl)cc2)nc(S(=O)(=O)c2ccc(Cl)cc2)c1C#N | 112.3*
Oc1c(C(Nc2ccccn2)c2ccccn2)ccc2cccnc12 (centres undefined) | -5.5
Cc1ccc(CC(=O)Nc2ncc([N+](=O)[O-])s2)cc1 | -47.2
N#C[C@H]1[C@@H](c2ccc(C#Cc3ccccc3F)cc2)[C@H](CO)N1C(=O)C1CCC1 | -1.2
CCCN1C[C@@H](C)[C@H](OC)CN(C)C(=O)c2cc(NC(=O)NC3CCCC3)ccc2OC[C@@H]1C | -5.7
COc1ccc(-c2cc(-c3ccccc3)c(-c3ccccc3)nn2)cc1 | -16.3
CCNC(=O)[C@@H]1[C@@H](CO)[C@@H]2Cn3c(ccc(-c4cccnc4)c3=O)[C@H]1N2Cc1ccccc1 | 0.2[25 µM]
COc1ccc(S(=O)(=O)Nc2ccc3c(c2)[C@H]2C[C@H](CC(=O)N(C)C)O[C@@H](CO)[C@H]2O3)cc1 | 1.2[25 µM]
CC(=O)N(C)C[C@@H]1Oc2ccc(N)cc2C(=O)N(C)C[C@H]1C | 4.6
O=C(N[C@H]1CC[C@H](CCn2cc(C3CCCC3)nn2)O[C@H]1CO)c1cccnc1 | 13.0
O=C(C[C@@H]1CC[C@H]2[C@@H](COC[C@H](O)CN2C(=O)c2ccc(F)cc2)O1)N1CCCCC1 | -9.4[25 µM]
COC(=O)c1nn(-c2ccc(-c3ccccc3)cc2)cc1O | 70.5*
COC(=O)c1ccc(CSc2nnc(-c3ccccc3)n2C)o1 | 10.4
NC1=NN=C(c2ccc3c(c2)OCCO3)CS1 | 52.5*
COc1ccc(-c2ccc(NC(=O)c3ccco3)cc2)nn1 | 82.4*
CCN1CCN(c2nc(-c3ccccn3)nc3ccccc23)CC1 | -24.7
Cc1cc(C(=O)N2CCN(c3ccccc3Cl)CC2)c(C)o1 | 77.9*
CCCNC(=O)N1[C@H](CO)[C@H](c2ccc(-c3cccnc3)cc2)[C@@H]1C#N | 31.7[25 µM]
COc1ccccc1S(=O)(=O)N[C@H]1CC[C@H](CCNC(=O)C2CCCC2)O[C@@H]1CO | -3.9
Cc1ccc(S(=O)(=O)Nc2ccc3c(c2)C(=O)N(C)[C@@H]2CC[C@H](CC(=O)NCCc4ccncc4)O[C@@H]2CO3)cc1 | -22.5[25 µM]
COc1ccccc1S(=O)(=O)N[C@H]1C=C[C@H](CC(=O)N2CCOCC2)O[C@@H]1CO | -5.6[25 µM]
N#C[C@@H]1[C@H](c2ccc(-c3cccc(F)c3)cc2)[C@H](CO)N1C(=O)NC1CCCC1 | 22.4[25 µM]
COc1ccc(-c2ccc3n(c2=O)C[C@@H]2[C@@H](CO)[C@H](C(=O)N(C)C)[C@H]3N2C(=O)c2cnccn2)cc1 | -9.8[25 µM]
CNC[C@H]1Oc2c(NS(C)(=O)=O)cccc2C(=O)N(C)C[C@H]1C | -1.1
COc1ccc(C(=O)[C@H]2[C@H]3C(=O)N(c4ccccc4)C(=O)[C@H]3C3C=CC=NN32)cc1 (some centres undefined) | -44.8
SMILES | BL2 CD40 inh
CN1C(=O)c2cc(NC(=O)C3CCCC3)ccc2OC[C@@H]2O[C@@H](CC(=O)NCCc3ccncc3)CC[C@H]21 | 1.7
c1ccc2nc(-c3nc4ccccc4[nH]3)ccc2c1 | 77.9*
COCC(=O)N1CC(=O)N2[C@H](C1)[C@@H](c1ccc(-c3cccnc3)cc1)[C@@H]2CO | -0.2
Cc1ccc(S(=O)(=O)N2CCCC2CNC(=O)c2ccccc2)cc1 (centres undefined) | -9.2
COc1ccc(CN2C[C@@H](O)COC[C@H]3O[C@@H](CC(=O)N(C)C)CC[C@@H]32)cc1 | 2.2[25 µM]
CC1CCN(C(C)C(=O)Nc2ccc(S(=O)(=O)N3CCCC3)cc2)CC1 (centres undefined) | 3.1
Cc1ccc(-c2ccccc2[C@@H]2[C@H](C#N)N(C(=O)Cc3cccnc3)[C@H]2CO)cc1 | -14.6[25 µM]
CC(=O)N(C)C[C@H]1Oc2ccc(NC(=O)NC(C)C)cc2CC(=O)N(C)C[C@H]1C | -4.2
COc1ccc(NC(=O)Nc2ccc3c(c2)[C@@H]2C[C@H](CC(=O)NC4CCCC4)O[C@@H](CO)[C@@H]2O3)cc1 | -1.0
CCN(Cc1ccccc1)S(=O)(=O)c1ccc(C(=O)N(CCCN(C)C)c2nc3cc(OC)ccc3s2)cc1 | 51.9*
O=C(C[C@@H]1C[C@H]2c3cc(NC(=O)C4CCC4)ccc3O[C@H]2[C@@H](CO)O1)NCCc1ccccc1 | -18.1[25 µM]
CO[C@H]1CN(C)C(=O)c2cc(NC(=O)C3CC3)ccc2OC[C@@H](C)N(C(=O)C2CCOCC2)C[C@H]1C | -11.0
Cc1ccc(S(=O)(=O)N[C@H]2C=C[C@H](CC(=O)NCc3ccc(Cl)c(Cl)c3)O[C@@H]2CO)cc1 | -10.2[25 µM]
COc1ccc(OC)c2sc(N(CCCN(C)C)C(=O)CCS(=O)(=O)c3ccccc3)nc12 | 81.2*
COC(=O)[C@H]1[C@H](CO)[C@H]2Cn3c(cccc3=O)[C@H]2N1C(=O)C1CCCC1 | -2.3
